Calls of active or inactive are those of the source. Unless noted, no rule for the calls is given here.
What was measured:
[1] = HepG2 liver cancer cell viability effects, profiling panel, resazurin fluorescence, 24 h, PK04 Diversity Set (AID 1172); conditions: higher = more signal; also: test concentration not given here
[2] = basal S. cerevisiae growth modulation, no modifier, primary screen, OD600, strain BY4716, 24 h, basal condition (AID 1173); conditions: OD600, 24 h, higher = more signal, called active from +8 up or from −8 down
[3] = MM1S myeloma cell viability, profiling panel, resazurin fluorescence, basal, 24 h, PK04 Diversity Set (AID 1174); conditions: higher = more signal, called active from +8 up or from −8 down;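 also: MM1S multiple myeloma cell line; test concentration not given here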
[4] = biological target: Dihydroorotate dehydrogenase (quinone), mitochondrial (Plasmodium falciparum (isolate 3D7)) (UniProt Q08210); test: PfDHODH enzyme inhibitors, primary screen, biochemical, C-terminal His tag, absorbance 600 nm (AID 1175); conditions: DCIP absorbance 600 nm, higher = more signal, called active from +8 up or from −8 down;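 also: recombinant parasite enzyme with a five histidine tag at its C terminus; test concentration not given here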
[5] = P. aeruginosa biofilm formation inhibitors, primary screen, strain PAO1, LB-PBS medium, absorbance 600 nm (AID 1176); also: test concentration not given here; conditions: P. aeruginosa PAO1 growth/biofilm, A600, 12 h; higher = more signal
[6] = S. cerevisiae RM11-1a growth modifiers, primary screen, strain RM11-1a, OD600, basal, 24 h (AID 1177); conditions: OD600, 24 h, higher = more signal, called active from +8 up or from −8 down;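 also: cultures grown under basal conditions with no added stressor; test concentration not given here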
[7] = E. coli acrAB mutant growth effects, primary screen, E. coli filamentation inducers, strain DRC39, OD650, 24 h (AID 1178); conditions: higher = more signal, called active from +8 up or from −8 down;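 also: growth measured as culture turbidity by optical density at 650 nm; test concentration not given here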
[8] = E. coli acrAB mutant growth effects, primary screen, E. coli filamentation inducers, strain DRC39, OD650, 48 h (AID 1179);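 also: screen aims at cell division blockers that make cells filament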; conditions: E. coli DRC39 delta-acrAB growth, higher = more signal, called active from +8 up or from −8 down
[9] = RPMI8226 myeloma cell viability, profiling panel, resazurin fluorescence, basal, 24 h, PK04 Diversity Set (AID 1180); conditions: higher = more signal;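 also: RPMI8826 multiple myeloma cell line at 5000 cells per well; test concentration not given here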
[10] = biological target: E3 ubiquitin-protein ligase XIAP (Homo sapiens) (UniProt P98170); test: XIAP binders, primary screen, biophysical, small-molecule microarray, fluorescence 635 nm (AID 1181); conditions: small-molecule microarray binding, higher = more signal;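 also: score merges 667 nm emission and signal to noise over triplicate slides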
E3 ubiquitin-protein ligase XIAP (Homo sapiens), sequence (P98170 whole entry, looked up): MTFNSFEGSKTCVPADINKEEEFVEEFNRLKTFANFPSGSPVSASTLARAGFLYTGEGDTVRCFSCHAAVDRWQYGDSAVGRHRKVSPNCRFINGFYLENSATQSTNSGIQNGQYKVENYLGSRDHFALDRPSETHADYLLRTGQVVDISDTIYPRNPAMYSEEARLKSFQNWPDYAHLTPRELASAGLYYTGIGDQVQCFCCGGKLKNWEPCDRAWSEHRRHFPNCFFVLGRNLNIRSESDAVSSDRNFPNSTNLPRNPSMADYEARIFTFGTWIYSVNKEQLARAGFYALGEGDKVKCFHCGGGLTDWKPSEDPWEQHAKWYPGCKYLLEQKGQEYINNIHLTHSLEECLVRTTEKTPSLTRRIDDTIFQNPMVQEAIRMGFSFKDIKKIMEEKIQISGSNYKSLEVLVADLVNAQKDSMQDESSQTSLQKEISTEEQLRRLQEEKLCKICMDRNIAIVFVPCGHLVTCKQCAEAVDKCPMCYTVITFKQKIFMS

Dihydroorotate dehydrogenase (quinone), mitochondrial (Plasmodium falciparum (isolate 3D7)), sequence (Q08210 whole entry, looked up): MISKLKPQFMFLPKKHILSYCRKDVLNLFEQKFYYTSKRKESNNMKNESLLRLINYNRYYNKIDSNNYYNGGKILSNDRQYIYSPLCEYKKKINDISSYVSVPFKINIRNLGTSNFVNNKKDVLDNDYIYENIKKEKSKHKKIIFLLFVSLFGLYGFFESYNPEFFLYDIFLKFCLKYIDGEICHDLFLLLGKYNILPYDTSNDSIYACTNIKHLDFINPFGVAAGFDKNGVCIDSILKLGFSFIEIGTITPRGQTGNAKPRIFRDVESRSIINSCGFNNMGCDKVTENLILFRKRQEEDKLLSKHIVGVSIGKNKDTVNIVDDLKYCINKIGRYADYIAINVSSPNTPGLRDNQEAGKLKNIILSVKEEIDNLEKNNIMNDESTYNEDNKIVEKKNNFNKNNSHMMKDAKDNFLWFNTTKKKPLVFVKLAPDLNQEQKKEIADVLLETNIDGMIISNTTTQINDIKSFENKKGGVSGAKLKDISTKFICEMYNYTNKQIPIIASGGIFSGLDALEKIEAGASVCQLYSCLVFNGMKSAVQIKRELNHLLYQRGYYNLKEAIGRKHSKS

Row | SMILES | z-score [1] | z-score [2] | z-score [3] | composite z-score [4] | z-score [5] | z-score [6] | z-score [7] | z-score [8] | z-score [9] | composite z-score [10]
1 | COCCNC(=O)OCC1CCCC2(CC(OC(=O)NCCc3ccc(F)cc3)CC(CCC(=O)N[C@@H](C)C(=O)OC)O2)O1 (stereo not given in full) | 0.864 | -0.183 (inactive) | 0.899 (inactive) | -0.0746 (inactive) | 0.262 (inactive) | 0.684 (inactive) | 0.963 (inactive) | 1.16 (inactive) | 1.07 | -0.216
2 | CC[C@@H](c1ccccc1)n1c(=O)n2n(c1=O)[C@H]1[C@H](O)[C@@H]3O[C@@H]3C(=NOCC=C(C)CCC=C(C)C)[C@H]1CC2 | -0.301 | 0.11 (inactive) | -0.16 (inactive) | 0.0031 (inactive) | -0.261 (inactive) | 1.01 (inactive) | -0.271 (inactive) | -1.98 (inactive) | -0.451 | -0.141
3 | COc1cccc([C@H]2Oc3ccc(OC)cc3C(=NOC(C)CN3CCCc4nc(C)c(C)cc43)[C@@H]2O)c1 (stereo not given in full) | -0.948 | -0.872 (inactive) | -0.944 (inactive) | 0.956 (inactive) | -0.136 (inactive) | -0.168 (inactive) | -0.0128 (inactive) | -0.565 (inactive) | -0.948 | 0.271
4 | CCCNC(=O)[C@@H]1c2ccccc2C(=O)N(c2ccc(C)cn2)[C@H]1c1ccc(CO)cc1 | 0.306 | 0.325 (inactive) | -0.472 (inactive) | -0.165 (inactive) | 0.388 (inactive) | -0.826 (inactive) | 0.232 (inactive) | 0.0239 (inactive) | -0.682 | -0.165
5 | COc1ccc([Si](C)(C)[C@H]2[C@H](CC(=O)N3CCC[C@H]3CO)O[C@@]3(C(=O)N(Cc4cccc(N5C(=O)COc6ccccc65)c4)c4ccccc43)[C@@H]2C)cc1 | -0.58 | -1.16 (inactive) | -0.986 (inactive) | -3.33 (inactive) | 1.85 (inactive) | -1.74 (inactive) | 1.21 (inactive) | 1.32 (inactive) | -0.524 | -0.0795
6 | CCN1C(=O)[C@H]2[C@H]3[C@H](O)C=CC(=O)[C@@H]3CC[C@H]2C1=O | 0.384 | -0.067 (inactive) | 0.442 (inactive) | -0.28 (inactive) | -0.519 (inactive) | 0.197 (inactive) | 0.484 (inactive) | 0.205 (inactive) | -0.194 | -0.133
7 | CC(C)C[C@@H]1NC(=O)[C@H]2C[C@@H](C(=O)NCCCCCCN(C)C)[C@@H](c3cccc(OCCO)c3)N2C1=O | -0.233 | -0.0693 (inactive) | -0.891 (inactive) | 0.344 (inactive) | -0.0059 (inactive) | -0.159 (inactive) | 0.0442 (inactive) | 0.0484 (inactive) | -0.992 | 0.0753
8 | C[C@@H]1C=CCC(=O)OC[C@H](C)C(=O)N2CCC[C@H]2C(=O)OC1 | 0.613 | 0.516 (inactive) | -0.0084 (inactive) | -0.697 (inactive) | -0.549 (inactive) | 0.21 (inactive) | 0.686 (inactive) | 0.528 (inactive) | 0.575 | -0.0416
9 | O=C1[C@H]2[C@H]3[C@H](O)[C@H](O)CC(=NO[C@@H]4O[C@H](CO)[C@@H](O)[C@H](O)[C@H]4O)[C@@H]3CC[C@H]2C(=O)N1Cc1ccccc1 | 1.04 | -0.391 (inactive) | 0.0897 (inactive) | 0.261 (inactive) | 0.565 (inactive) | -0.497 (inactive) | 0.405 (inactive) | 1.21 (inactive) | -0.145 | 0.0689
10 | COC(=O)[C@]1(CO)N=C(c2ccc(OCCCO)cc2)O[C@@H]1c1ccccc1N=[N+]=[N-] | -0.318 | -0.114 (inactive) | -0.198 (inactive) | 0.482 (inactive) | 0.205 (inactive) | -0.709 (inactive) | -0.131 (inactive) | 0.57 (inactive) | -0.459 | 0.964
11 | COc1ccc(O[C@H]2C=C[C@@H](c3ccccc3)O[C@@H]2COC(=O)CCC(C)=NOC[C@@H](C)[C@H](OCc2ccccc2)C(C)C)cc1 | 0.85 | 0.445 (inactive) | 0.24 (inactive) | -0.926 (inactive) | -0.598 (inactive) | 0.659 (inactive) | 0.394 (inactive) | -0.9 (inactive) | 0.0668 | 0.552
12 | COC(=O)CC=C[C@@H](C)[C@@H](C=NO[C@H](C)c1cn([C@@H]2COC[C@H]2O)nn1)OC | -0.879 | -0.435 (inactive) | -0.179 (inactive) | -0.295 (inactive) | 0.666 (inactive) | 0.0782 (inactive) | 0.773 (inactive) | 0.878 (inactive) | -0.359 | -0.0206
13 | O=C1[C@H]2[C@H]3[C@H](O)[C@H](O)CC(=NO[C@@H]4O[C@H](CO)[C@@H](O)[C@H](O)[C@H]4O)[C@H]3CC[C@H]2C(=O)N1C1CCCCC1 | 0.241 | 0.205 (inactive) | -0.655 (inactive) | 0.26 (inactive) | -0.613 (inactive) | -0.629 (inactive) | 0.411 (inactive) | 0.232 (inactive) | -0.815 | 0.155
14 | CC1CC/C=C\[C@H]2OC34C=CCN(Cn5nnc6ccccc65)C(=O)[C@H]3N(CCO)C(=O)[C@@H]4C2C(=O)O1 (stereo not given in full) | 0.831 | -0.895 (inactive) | 0.869 (inactive) | -0.895 (inactive) | 0.773 (inactive) | -0.943 (inactive) | 0.673 (inactive) | -0.108 (inactive) | 1.04 | 0.235
15 | CC(C)NC(=O)[C@@H]1c2ccccc2C(=O)N(CC23CC4CC(CC(C4)C2)C3)[C@H]1c1ccc(CO)cc1 | 0.64 | -1.23 (inactive) | 0.955 (inactive) | 0.61 (inactive) | 0.553 (inactive) | -1.52 (inactive) | 0.765 (inactive) | 1.59 (inactive) | 0.834 | -0.0172
16 | CCN(CC)c1ccc(N2CC=CC34O[C@@H]5/C=C\CCC(C)OC(=O)C5[C@H]3C(=O)N(CCCO)[C@@H]4C2=O)cc1 (stereo not given in full) | -0.649 | 1.09 (inactive) | 0.267 (inactive) | 0.424 (inactive) | -0.745 (inactive) | 1.21 (inactive) | 0.692 (inactive) | 0.562 (inactive) | 0.47 | -0.0243
17 | CN1C(=O)C2C=CC(C(O)C(c3ccccc3)c3ccccc3)N(NC(=O)OC(C)(C)C)C2C1=O (stereo not given) | -0.889 | -4.58 (inactive) | -0.861 (inactive) | -1.08 (inactive) | 0.791 (inactive) | 0.225 (inactive) | -0.963 (inactive) | -0.577 (inactive) | -0.962 | 0.497
18 | COc1ccc(O[C@@H]2[C@H](O)CO[C@H]2C=CC#Cc2ccccc2)cc1 | 0.0873 | -0.274 (inactive) | -0.107 (inactive) | 0.18 (inactive) | 0.578 (inactive) | 0.905 (inactive) | -0.01 (inactive) | -0.812 (inactive) | 0.268 | 0.116
19 | CCOC(=O)CCN1C(=O)[C@H]2[C@H]3[C@H](O)[C@H](O)CC(=NOCc4ccccc4)[C@@H]3CC[C@H]2C1=O | -0.0233 | -0.949 (inactive) | -0.406 (inactive) | 0.404 (inactive) | 0.683 (inactive) | -0.172 (inactive) | -0.852 (inactive) | -0.599 (inactive) | -0.103 | 0.0455
20 | CC1(C)OCC(C(O)C2=CCCCC2=O)CO1 (stereo not given) | -0.786 | -0.124 (inactive) | 0.665 (inactive) | 0.523 (inactive) | 1.49 (inactive) | 0.205 (inactive) | -0.85 (inactive) | -2.63 (inactive) | 0.297 | -0.294
21 | CC(C)[C@@H](OCc1ccccc1)[C@H](C)C=NOC[C@@H](C)[C@H](OCc1ccccc1)C(C)C | -0.914 | 0.425 (inactive) | -0.908 (inactive) | -0.213 (inactive) | -0.324 (inactive) | -0.089 (inactive) | 0.705 (inactive) | 1.09 (inactive) | -1.11 | -0.345
22 | O=C1[C@H]2[C@H]3[C@H](O)[C@H](O)CC(=NO[C@@H]4O[C@H](CO)[C@@H](O)[C@H](O)[C@H]4O)[C@H]3CC[C@H]2C(=O)N1Cc1ccccc1 | 0.835 | -0.816 (inactive) | -0.183 (inactive) | -0.592 (inactive) | -0.0728 (inactive) | -1.1 (inactive) | -0.395 (inactive) | 0.355 (inactive) | 0.797 | 0.0153
23 | C[C@H]1Cc2c(-c3ccccc3)nc3c(c2CO1)CN(CCOc1ccccc1)CC3 | -0.33 | -1.97 (inactive) | 0.0723 (inactive) | -0.0439 (inactive) | 1.17 (inactive) | 0.671 (inactive) | 1.67 (inactive) | -0.176 (inactive) | 0.678 | -0.0599
24 | COc1ccc(COC(=O)NN=C2C[C@@H](O)[C@@H](O)[C@@H]3[C@@H]4C(=O)N(Cc5ccc6c(c5)OCO6)C(=O)[C@@H]4CC[C@@H]23)cc1 | 0.466 | -0.839 (inactive) | 0.401 (inactive) | -1.68 (inactive) | 2.55 (inactive) | -1.83 (inactive) | -0.459 (inactive) | -0.279 (inactive) | 1.24 | -0.0792

From PubChem BioAssay
